# Only a selection was taken, and hits are over-represented in it overall.
# IL1B secr inh: inflammasome signaling inhibition, IL-1 beta readout. THP-1 LPS/ATP IL-1B secretion, AlphaLISA, 16 h; stronger effect = lower value. activity change, % at 57.5 µM. 360,000 compounds, 4.7% hits; in the data active = activity change below about -50%; inconclusive = mostly about -30% to -49%
#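 THP-1 cells pretreated 1 hr with compounds (up to 57.5 uM final), then stimulated with LPS (250 ng/mL final) plus ATP (1.25 mM final); secreted IL-1B measured by AlphaLISA after 16 hr, decreased signal indicating inhibition.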
# HT1080-NT tox: kills 2HG-producing HT-1080-NT fibrosarcoma cells | HT-1080-NT fibrosarcoma viability, CellTiter-Glo ATP luminescence, 48 h | Potency, µM (doses to about 46.1 µM), for the others: at the highest dose activity, negative = less viability, most hits filed as cytotoxic | 360,000 compounds, 1.6% hits | AID 686970;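 note: NT is the 2HG producing partner of a matched IDH1 knockdown line; potency is the fitted concentration of half-maximal effect; 0% = DMSO-treated cells and -100% = media-only wells without cells; nearly all actives have a fitted effect of over 55% in size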
#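 Viability of the 2HG-overproducing fibrosarcoma line after 48 hours of compound exposure at 37 degrees C was determined by luminescence with CellTiter-Glo, and concentration-effect curves were then fitted and categorized.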
# HT1080 IDH1KD tx: kills HT-1080 cells with IDH1 knockdown. HT-1080 IDH1 knockdown viability, ATP luminescence, 48 h. Potency, µM (highest dose often 46.1 µM), for the others: top-dose activity, negative = toxicity, actives largely listed as cytotoxic. 360,000 compounds, 2% hits. AID 686971;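 note: potency is the fitted concentration of half-maximal effect; 0% = DMSO wells and -100% = cell-free medium wells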
#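 IDH1KD HT-1080 cells, 750/well, RPMI + 5% FBS; compound pinned after 2 h settling; 48 h, 37 °C; CellTiter-Glo luminescence; % activity normalised to DMSO and no-cell wells; curves fitted, classed by r2 and efficacy.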
# ALOX12 inh: ALOX12 (human) lipoxygenase inhibition. P18054. purified 12hLO, xylenol orange hydroperoxide absorbance. Potency, µM (series often up to 108 µM), inactives show at the top dose activity change, negative = inhibition, hits mostly inhibitors. 580,000 compounds, 1.1% hits; note: potency is the fitted concentration of half-maximal effect
# Target sequence (P18054 whole entry, looked up): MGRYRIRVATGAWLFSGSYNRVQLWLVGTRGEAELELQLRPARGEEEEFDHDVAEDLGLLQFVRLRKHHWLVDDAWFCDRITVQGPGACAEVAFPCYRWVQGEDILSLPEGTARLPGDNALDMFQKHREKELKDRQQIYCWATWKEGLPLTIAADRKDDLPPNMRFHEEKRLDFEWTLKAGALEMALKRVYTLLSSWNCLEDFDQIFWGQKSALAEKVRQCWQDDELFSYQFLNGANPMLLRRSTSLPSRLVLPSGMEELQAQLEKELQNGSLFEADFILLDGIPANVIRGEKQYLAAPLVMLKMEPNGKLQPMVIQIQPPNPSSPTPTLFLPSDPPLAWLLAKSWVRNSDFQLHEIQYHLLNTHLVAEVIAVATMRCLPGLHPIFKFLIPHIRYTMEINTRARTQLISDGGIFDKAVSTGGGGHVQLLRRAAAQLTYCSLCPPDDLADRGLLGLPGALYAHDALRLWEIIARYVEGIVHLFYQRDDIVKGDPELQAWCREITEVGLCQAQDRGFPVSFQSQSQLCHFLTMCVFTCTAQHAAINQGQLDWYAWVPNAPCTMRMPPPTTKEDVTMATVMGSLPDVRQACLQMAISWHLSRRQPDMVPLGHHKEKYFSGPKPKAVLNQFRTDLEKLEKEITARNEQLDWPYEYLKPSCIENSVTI
#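 Hydroperoxide product was detected by ferrous iron/xylenol orange as the 573 to 405 nm absorbance ratio. Arachidonic acid at 40 uM (final) was turned over for 30 min at room temperature by 150 nM human 12hLO, pH 7.0 Hepes buffer, after 15 min compound preincubation.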
# TDP1 cell CPT: DT40-hTDP1 cell growth loss with CPT. chicken DT40 Tdp1-/-;hTDP1 cells + 20 nM CPT, ATP luminescence, 48 h. Potency, µM (highest dose often 46.2 µM), inactives show at the top dose activity change, negative = growth inhibition, most hits filed as inhibitors. 420,000 compounds, 12% hits. AID 686979; note: potency is the fitted concentration of half-maximal effect; nearly all actives have a fitted effect of over 55% in size
#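 Chicken DT40 Tdp1-/- cells stably complemented with human TDP1 were seeded at 400 cells/well in medium containing 20 nM camptothecin, exposed to pin-transferred compounds, and grown at 37 °C for at least 48 hr. Viability was read as ATP luminescence.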
# TDP1 cell noCPT: qHTS for Inhibitors of human tyrosyl-DNA phosphodiesterase 1 (TDP1): qHTS in cells in absence of CPT; DT40 Tdp1-/- hTDP1 cells, no CPT, ATP luminescence, 48 h; Potency, µM (top dose mostly 46.2 µM), for inactives: top-dose activity change, negative = growth inhibition, actives largely listed as inhibitors; 420,000 compounds, 15% hits; AID 686978, 2013; note: potency is the fitted concentration of half-maximal effect; nearly all actives have a fitted effect of over 55% in size
#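 Cells were dispensed at 400 per well, compounds added by pin tool, plates incubated ≥48 hr at 37 °C, then CellTiter-Glo added for 30 min at room temperature before luminescence reading. Line: DT40 Tdp1-/- complemented with hTDP1; camptothecin omitted.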
# * = called active by the depositor; ? = inconclusive; . = no result shown; [ ] = remark or other dose. Unless noted, calls come from the whole dose curve; as a rule, active = well fitted curve in the direction sought with a large enough effect; inconclusive = small, poorly fitted or top-dose-only effect, or another doubt; inactive = no such curve, though single readings can be large; an effect the other way counts as inactive or inconclusive. Unless noted, % is set by controls: 0 for no effect and ±100 for the full control effect.
SMILES,IL1B secr inh,HT1080-NT tox,HT1080 IDH1KD tx,ALOX12 inh,TDP1 cell CPT,TDP1 cell noCPT
Cc1ccc(S(=O)(=O)N(C)C[C@@H]2OCCCC[C@H](C)Oc3ccc(NC(=O)Nc4ccc(F)cc4)cc3C(=O)N([C@H](C)CO)C[C@H]2C)cc1,-29,-20%,-26%,?,13µM*,7.3µM*
CCOc1ccccc1Nc1cc(C)nc2nc(C)nn12,5,7%,1%,5.6µM*,9%,2%
CC1=C(C(=O)NC2CCCc3c2cnn3-c2cccc(C)c2C)OCCO1 (stereo not drawn),-22,-12%,?,16%,21µM*,8.2µM*
Cc1ccc(CNC(=O)COc2cccc3c2OC(C)(C)C3)cc1,-15,-6%,-5%,-5%,?,18µM*
O=C(NCc1ccccn1)C1CCCN(C(=O)c2cccc(C(F)(F)F)c2)C1 (stereo not drawn),.,.,.,44%,.,.
CCCn1cnc2c1CN(S(=O)(=O)c1ccc(F)cc1)[C@H](C(=O)OC)C2,.,.,.,24%[176 µM],.,.
COc1ccc(/C(C)=N/NC2=NCCN2)cc1Cl,-74*,-17%,-8%,0%,-12%,-19%
O=C(NC1C[C@H]2CC[C@@H](C1)N2C(=O)Cc1ccc(Cl)cc1)c1ccncc1 (stereo partly drawn),.,.,.,62%,.,.
CCCn1nc(C(=O)NC2CCCC2)c2ccccc2c1=O,17,-8%,15%,-7%,-15%,?
C[C@H]1CCC/C=C/[C@@H]2C[C@H](O)C[C@H]2[C@H](O)[C@H](S(=O)c2ccc(O)cc2)CC(=O)O1 (stereo partly drawn),?,?,0.15µM*,40µM*,0.58µM*,0.73µM*
COc1ccccc1OCCNC(=O)c1cc(C2CC2)nc2c1cnn2C(C)C,2,-9%,-4%,29%,?,?
Cc1cccc(NS(=O)(=O)c2cccc(C(=O)N3CCN(c4ccccn4)CC3)c2)c1,2,1%,-11%,-2%,-30%,-28%
Nc1ccn(C2OC(COP(=O)(O)O)C(O)C2O)c(=O)n1 (stereo not drawn),27,-3%,-17%,?,0.65µM*,1.2µM*
CCCN1CCC(=O)N(CCSc2ccccc2)CC1,15,-24%,2%,-3%,?,?
CSc1ccc(CCNC(=O)CCCn2nc(C)c3sc4ccccc4c3c2=O)cc1,.,.,.,-8%,15µM*,?
Cc1cc(Oc2ccccc2)nc(SCC(=O)Nc2ccc(Cl)c(Cl)c2)n1,-8,-12%,-22%,-14%,?,18µM*
Cc1ccc(-c2ccc(SCC(=O)Nc3ccc4c(c3)OCCO4)nn2)cc1,-7,2%,4%,2%,?,?
CC(=O)N1CCC([C@@H]2CN(C(=O)CCCc3ccccc3)C[C@H]2CO)CC1,.,.,.,5%,.,.
CCN(C[C@H]1N[C@@](Cc2ccccc2)(C(=O)OC)[C@H]2C(=O)N(Cc3ccccc3)C(=O)[C@@H]12)S(=O)(=O)c1ccccc1,-13,4%,7%,136%,?,23µM*
Cn1c(=O)c2c3c(sc2n2c(SCC(N)=O)nnc12)CC(C(C)(C)C)CC3 (stereo not drawn),-1,?,?,1%,23µM*,?
OC(CN1CCCC1)c1ccccc1 (stereo not drawn),.,.,.,.,?,-28%
N#Cc1ccc(-c2ccc(OCC(=O)c3ccc4c(c3)OCCO4)cc2)cc1,.,.,.,9%,.,.
O=C(CN1C(=O)C(=O)c2ccccc21)c1ccc(Cl)cc1,6,1%,3%,12%,5.8µM*,3.3µM*
C=CCN(c1ccccc1)S(=O)(=O)c1cccc(C(=O)NCC(c2ccc(F)cc2)N2CCOCC2)c1 (stereo not drawn),4,1%,-7%,11%,13µM*,16µM*
Cc1ccc(Nc2nc3ccccc3nc2NS(=O)(=O)c2cccs2)cc1Cl,.,.,.,-2%,.,.
SMILES,IL1B secr inh,HT1080-NT tox,HT1080 IDH1KD tx,ALOX12 inh,TDP1 cell CPT,TDP1 cell noCPT
CC(Oc1c(Cl)cccc1Cl)C(=O)NN (stereo not drawn),.,.,.,19%,.,.
CCOC(=O)C(CC)(CC)C(=O)/C=C/c1cccc(Br)c1,-98*,?,?,265%,12µM*,18µM*
COC(=O)c1ccc(NC(=O)CSc2nc3ccc(OC)cc3[nH]2)cc1,.,.,.,-17%,23µM*,23µM*
Cn1c(=O)c2c(nc(NCc3ccc4c(c3)OCO4)n2Cc2c(F)cccc2Cl)n(C)c1=O,.,.,.,0%,.,.
O=C(NCc1ccc2c(c1)OCO2)C1CN(c2ccc(F)cc2)C(=O)N1 (stereo not drawn),.,.,.,54%,.,.
COc1cc(SC)ccc1C(=O)N1CCN(c2ccc(O)cc2)CC1,24,0%,-3%,-25%,?,9.2µM*
CCOC(=O)C1CCN(Cc2ccc(Cl)c(Cl)c2)CC1,3,-2%,-6%,?,-11%,-1%
Cc1ccc(C(=O)NCC(c2ccc3c(c2)OCO3)N2CCOCC2)cc1C (stereo not drawn),.,.,.,0%,21µM*,10µM*
CCOC(=O)c1cc2c(=O)n3ccccc3nc2n(CC(C)C)c1=NC(=O)c1cc2ccccc2o1,.,.,.,2%,-2%,-1%
COC(=O)c1ccc(NC(=S)Nc2ccccn2)cc1,-1,1%,-17%,?,?,?
Cc1ccc(S(=O)(=O)N2CCN(Cc3ccccc3C(F)(F)F)CC2)cc1,12,-1%,0%[9.24 µM],1.1µM*,-9%,-33%
COC(=O)c1ccc(CSc2nc3ccccc3[nH]2)o1,6,6%,5%,-19%,-24%,-8%
CCN(c1ccccc1)S(=O)(=O)c1ccc(C(=O)N2CCN(c3ccccc3F)CC2)cc1,-5,0%,13%,-1%,?,21µM*
CCOc1ccc(CNC(=O)c2cc3c(=O)oc4ccc(C)cc4c3s2)cc1,.,.,.,0%,?,?
COc1ccc(CCn2c(-c3ccco3)nc3nc4ccccc4nc32)cc1,-22,5%,-1%,-12%,16µM*,10µM*
COc1ccccc1NC(=O)Nc1nc(C(N)C2CCCCC2)cs1 (stereo not drawn),.,16µM*,?,6%,23µM*,15µM*

# Compound activity: PubChem, National Center for Advancing Translational Sciences (NCATS)
